Compound activity deposited in PubChem BioAssay by several laboratories.
Cav3 T inh – blocks human Cav3.2 T-type calcium channel | B-score at 10 µM | O95180 | AID 449739 | Cav3.2-expressing cells, Fluo-4 calcium fluorescence FDSS; stronger effect = lower value | hit rate 4% among 100,000;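 active = single-dose well whose peak fluorescence ratio is a statistical outlier from its plate by either plate-standardised score or position-corrected B-score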
CYP2C9 inhib – blocks human cytochrome P450 2C9. P11712. hit rate 20% among 96,000. inhibition, % at 5 µM. AID 777. CYP2C9 Supersomes, luciferin-H conversion, luminescence;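 active = blocking of liver enzyme CYP2C9 beyond about 50% at 5 µM, limit read from the data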
Target sequence (P11712 whole entry, looked up): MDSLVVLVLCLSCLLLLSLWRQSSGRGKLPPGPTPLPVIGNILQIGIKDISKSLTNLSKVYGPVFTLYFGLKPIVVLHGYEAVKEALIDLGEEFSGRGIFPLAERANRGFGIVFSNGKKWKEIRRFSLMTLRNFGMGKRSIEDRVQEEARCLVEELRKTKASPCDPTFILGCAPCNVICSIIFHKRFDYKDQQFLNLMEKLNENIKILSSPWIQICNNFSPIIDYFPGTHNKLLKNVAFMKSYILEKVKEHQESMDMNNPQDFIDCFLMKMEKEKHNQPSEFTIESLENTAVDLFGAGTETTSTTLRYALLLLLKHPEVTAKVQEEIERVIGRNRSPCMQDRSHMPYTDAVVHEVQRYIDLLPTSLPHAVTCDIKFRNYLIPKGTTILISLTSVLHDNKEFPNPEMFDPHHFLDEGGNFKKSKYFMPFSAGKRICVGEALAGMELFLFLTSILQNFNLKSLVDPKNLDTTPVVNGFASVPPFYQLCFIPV
CYP2C19 inhib – human CYP2C19 inhibition; inhibition, % at 5 µM; hit rate 21% among 96,000; CYP2C19 Supersomes, luciferin-H EGE luminescence, 30 min; P33261;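 active = CYP2C19 inhibition above a set limit at 5 µM in the primary screen, cut at about 50% in these data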;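 also: plate controls were negative control wells for no effect and 2.5 mM tranylcypromine positive control for full effect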
CYP2C9 act – activators of human CYP2C9 | P11712 | recombinant CYP2C9, luciferin-H conversion, luminescence; stronger effect = higher value; factor 1 = untreated enzyme, 0 = blocked | activation factor at 5 µM | hit rate 1.4% among 96,000 | AID 1024;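 active = activation factor of 2 or more for CYP2C9 at a 5 µM dose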;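 also: 0 = sulfaphenazole-blocked wells and 1 = vehicle-only wells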
CYP2C19 act – increases human CYP2C19 enzyme activity | recombinant CYP2C19, luciferin-H EGE luminescence; stronger effect = higher value; 0 = fully inhibited enzyme, 1 = untreated enzyme | activation factor at 5 µM | 96,000 tested, under 10 active | AID 1025;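 active = activation factor of at least 2 at 5 µM in the primary screen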;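 also: 0 = wells with 2.5 mM tranylcypromine and 1 = vehicle-only wells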
Starred values were filed as active, the others as inactive; / = not tested or not shown. Compounds with a hit are over-represented: about 27% of the library has one in this group of screens.

SMILES	Cav3 T inh	CYP2C9 inhib	CYP2C19 inhib	CYP2C9 act	CYP2C19 act
Cc1cc(NC(=O)CSc2nnc(-c3cccnc3)n2N)no1	0.248	-22.0	-42.3	1.2	1.4
O=S1(=O)C=C(Oc2ccc(F)cc2)c2ccccc21	-0.272	29.3	81.4*	0.7	0.2
COC(=O)c1c(-c2ccncc2)csc1NC(=O)c1ccoc1C	-0.203	74.3*	93.7*	0.3	0.1
CCCc1ncc(C(O)c2cccc3ccccc23)n1C (stereo unspecified)	0.42	39.6	60.6*	0.6	0.4
CCOC(=O)c1cc2occc2n1CC(=O)NCCOC	0.424	/	/	/	/
CC(=O)NS(=O)(=O)c1ccc(NS(=O)(=O)c2ccc(F)cc2)cc1	0.159	59.2*	2.6	0.4	1
O=C(CSc1nc2ccccc2[nH]1)Nc1ccc2c(c1)OCCO2	-3.91*	72.2*	37.5	0.3	0.6
COc1ccc(CN(C(=O)c2ccc(-c3ccccc3)[nH]2)C(C(=O)NCC2CCCO2)c2ccc(C)o2)cc1 (stereo unspecified)	/	45.6	58.2*	0.5	0.4
COC(=O)c1ccc(CN2[C@H](C(=O)OC)C[C@@]3(O)[C@@H](O)[C@@H](O)[C@@H](O)C[C@@H]23)cc1	0.781	/	/	/	/
CC(C)CNC(=O)c1cc2nc(C3CC3)cc(C(F)(F)F)n2n1	-0.0123	/	/	/	/
Clc1ccc(-c2onc3c2CCCC3)cc1	-0.454	18.2	12.3	0.8	0.9
O=C(Nc1ccn(Cc2ccccc2F)n1)c1ccc(COc2ccccc2Cl)cc1	/	85.6*	79.0*	0.1	0.2
O=C(Cc1sc(-c2ccccc2Cl)nc1-c1ccccc1)Nc1ccc(F)cc1	-0.753	72.7*	38.9	0.3	0.6
O=C(O)CCSCC(=O)c1ccc2c(c1)OCCO2	0.627	-15.8	6.3	1.2	0.9
O=C(Cc1ccc(-n2c(=S)[nH]c3ccccc3c2=O)cc1)N1CCC(N2CCCCC2)CC1	-0.222	92.0*	-2.4	0.1	1
Cc1nn(C)c(C)c1CN(C)S(=O)(=O)c1ccc2ccccc2c1	1.69	/	/	/	/
O=C1NC(=S)SC1=C1CCCC1	0.126	74.3*	29.1	0.3	0.7
Cc1ccc(C(=O)Nc2ccccc2C(=O)N2CC3(C)CC2CC(C)(C)C3)cc1 (stereo unspecified)	-5.93*	24.0	11.2	0.8	0.9
Cc1ccc(NC(=O)CN(C)S(=O)(=O)c2cccs2)cc1C	0.985	17.2	78.6*	0.8	0.2
N#C/C(=C\c1c(N2CCOCC2)nc2ccccn2c1=O)S(=O)(=O)c1ccccc1	2.26	32.2	15.0	0.7	0.8
c1ccc(Cc2nc3ccccc3o2)cc1	0.00756	4.1	34.0	1	0.7
CCCOc1c(Br)cc(/C=N/O)cc1OC	-1.34	-6.8	23.3	1.1	0.8
Cc1cc(N2CCC(C)CC2)nc(SCC(=O)c2ccccc2)n1	-4.67*	/	/	/	/
Nc1nc(CSc2ncn(-c3ccccc3)n2)cs1	-0.0696	18.2	81.9*	0.8	0.2
COc1ccc(-c2cc(C#N)nc(N3CCN(c4ccccc4)CC3)n2)cc1	-1.3	22.4	17.4	0.8	0.8
SMILES	Cav3 T inh	CYP2C9 inhib	CYP2C19 inhib	CYP2C9 act	CYP2C19 act
CC(=O)c1cccc(Nc2nc(-c3cccc([N+](=O)[O-])c3)cs2)c1	0.0165	57.4*	31.7	0.4	0.7
O=C(Nc1ccon1)C(Sc1ccccc1)c1ccccc1 (stereo unspecified)	-4.23*	86.2*	91.7*	0.1	0.1
O=C(c1ccccc1)N1CCN(C2CC3CCC2C3)CC1 (stereo unspecified)	0.41	20.7	82.3*	0.8	0.2
COC(=O)c1cc2c(s1)CS(=O)C2 (stereo unspecified)	-0.135	/	/	/	/
Cc1cccc(N2CN=c3s/c(=C\c4ccncc4)c(=O)n3C2)c1	/	31.1	59.1*	0.7	0.4
O=C(NCC1CCCO1)c1ccc2c(c1)OCO2 (stereo unspecified)	0.0365	5.3	25.7	0.9	0.7
O=C(O)c1ccc(-c2noc(-c3cccc(F)c3)n2)cc1	0.5	/	/	/	/
CCOC(=O)N1CCN(C(=O)c2ccc3c(c2)sc2nc(-c4ccccc4)cn23)CC1	0.073	57.3*	49.2	0.4	0.5
CS(=O)(=O)N1CCc2cc(C(=O)O)ccc21	0.133	6.4	2.7	0.9	1
Cc1ccc(N(CC(=O)NC2CCCCC2)C(=O)c2ccc(C)s2)cc1	-1.57	60.0*	30.8	0.4	0.7
CCOC(=O)c1c(C)nc(-c2ccccc2)nc1N	0.412	67.0*	81.5*	0.3	0.2
COC(=O)CNC(=O)C1(C)C=CCN1C(=O)c1ccccc1 (stereo unspecified)	0.197	/	/	/	/
CCOc1ccc(NC(=O)c2ccc3snnc3c2)cc1	0.743	/	/	/	/
COc1ccc(CNC(=O)c2cc(-c3ccco3)on2)cc1	-0.27	14.9	21.3	0.9	0.8
CCC1=C(OC(=O)N(CC)CC)N2C(=O)OC(=NCC3CC3)[C@]2(Cc2ccccc2)[C@H]2C1=CC[C@H]1C(=O)N(c3ccccc3)C(=O)[C@H]12	-2.97	/	/	/	/
O=C(NCCOc1ccccc1)c1cncc(Br)c1	1.59	32.3	84.0*	0.7	0.2
CCOc1ccc(-c2nnn(CC(=O)NCc3ccc(F)cc3)n2)cc1OCC	-0.593	34.8	64.6*	0.7	0.4
CCOc1cc(C2C(C#N)=C(N)Oc3n[nH]c(-c4ccccc4)c32)ccc1O (stereo unspecified)	-1.88	93.8*	70.6*	0.1	0.3
Cc1cc(N2CC(=O)N(CCc3ccccc3)C(=O)C2)n2ncnc2n1	0.66	1.6	-7.3	1	1.1
O=C(c1cccc(F)c1F)N1CCCC1	0.589	/	/	/	/
O=C(NC1=NCCS1)C1CC2CCC1C2 (stereo unspecified)	0.902	5.4	30.7	0.9	0.7
Cc1ccc(Cl)cc1N1CCN(C(=O)C2CCN(S(=O)(=O)c3c(C)nn(C)c3C)CC2)CC1	/	-75.5	35.2	1.8	0.6
CCOC(=O)c1ccc(NS(=O)(=O)c2ccc3[nH]c(=O)[nH]c3c2)cc1	0.062	75.3*	29.4	0.2	0.7
CCCCn1c(SCC(=O)c2ccc(OCC)cc2)nc2cc(S(N)(=O)=O)ccc21	/	24.9	6.0	0.8	0.9
O=C(NCCc1ccccc1)[C@@H]1CC=C[C@@H]2CCN(Cc3ccc(Cl)c(Cl)c3)C(=O)[C@@H]21	-2.18	/	/	/	/
SMILES	Cav3 T inh	CYP2C9 inhib	CYP2C19 inhib	CYP2C9 act	CYP2C19 act
CCCc1cc(=O)oc2cc3occ(C)c3cc12	-2.44	76.3*	70.6*	0.2	0.3
COc1ccc(CNC(=O)c2cc(-c3ccccc3OC)on2)cc1	-0.966	-165.4	-1.7	2.7*	1
CCSc1cc(C2C(C#N)=C(N)OC(C)=C2C(=O)OC)c(C)o1 (stereo unspecified)	-0.479	81.1*	89.5*	0.2	0.1
COc1ccccc1N(C(=O)CNC(=O)c1ccco1)C(C(=O)NC1CCCC1)c1ccncc1 (stereo unspecified)	0.536	/	/	/	/
CCOC(=O)C(=O)Nc1ccccc1C(=O)Nc1ccc(OC)cc1	-0.11	52.1*	37.2	0.5	0.6
Cc1cc(Cl)c(OCCCn2cncn2)c(Br)c1	-0.568	42.8	94.4*	0.6	0.1
CC(=O)c1c(NCCc2ccccc2)cc(C)oc1=O	-0.2	32.8	56.7*	0.7	0.4
